Viability (% of control) and Potency data for nine compounds are collected here from PubChem BioAssay (NCATS).

A short description of assay [1]: High-throughput drug toxicity screening in the BPDCN cell line Cal-1 (AID 1224825; call rule not given here). Particulars: Cal-1 BPDCN cell viability, qHTS; at 45.8 µM (top of the series). The essentials:
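Percent activity derived from CellTiter-Glo luminescence, scaling DMSO to 100% and 9.2 uM final bortezomib to 0%. BPDCN Cal-1 cells (500/well, RPMI plus 10% FBS) incubated with compounds 48 hours at 37C before reading.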
Background: qHTS replaces the single test concentration by a dilution series.

A short description of assay [2]: qHTS assay for measurement of the activity of small molecule inhibitors on Zika virus induced Caspase-3 activity in human iPSC derived neural progenitor cells (hNPCs) (AID 1224857). Further: % of control where 0% means no effect; nearly all actives have a fitted effect of over 65% in size. The essentials: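 Human iPSC-derived neural progenitor cells pretreated 1 hr with compounds, then infected with Zika virus (2 FFU/cell) for 6 hours at 37 C. Caspase-3/7 measured by Caspase-Glo luminescence; % inhibition calculated from induction scaled to uninfected (0%) and infected (100%) wells.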

The nature of assay [3]: qHTS assay for measurement of the activity of small molecule inhibitors on Zika virus induced Caspase-3 activity in human astrocytoma cells (AID 1224859).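 Further: plate controls were ZIKV-infected untreated cells for no effect and uninfected cells for full effect.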 The essentials:
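SNB-19 astrocytoma cells, 250/well, pretreated 1 h with compounds, then Zika virus at 2 FFU/cell for 6 h at 37 C; Caspase-Glo 3/7 luminescence after 30 min; percent inhibition normalised to uninfected and infected controls.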

The nature of assay [4]: qHTS Screen of the MIPE 4.0 Collection Against Ewings Sarcoma (RDES) (AID 1259252). Further: nearly all actives have a fitted effect of over 35% in size. Further: potency means the concentration at half of the fitted maximal effect. The essentials:
(§1)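 Cells plated in serum-containing RPMI (5% FBS) and treated with compound dilutions for 48 h. Readout luminescent viability; normalization relied on vehicle (no inhibition) and media-only columns (full inhibition).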

Assay [5] is described as follows: qHTS Screen of the MIPE 4.0 Collection Against Ewings Sarcoma (TC32) (AID 1259256). Further: nearly all actives have a fitted effect of over 45% in size. Further: potency means the concentration at half of the fitted maximal effect. The essentials:
as §1

Assay [6] can be described thus: P-glycoprotein substrates identified in KB-3-1 adenocarcinoma cell line, qHTS therapeutic library screen (AID 1346986). Further: nearly all actives have a fitted effect of over 60% in size. The essentials:
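Dose-response cytotoxicity, KB-3-1 vs P-gp-high KB-8-5-11, no colchicine in assay medium. Read: CellTiter-Glo at 72 h.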

Assay [7] is described as follows: P-glycoprotein substrates identified in KB-8-5-11 adenocarcinoma cell line, qHTS therapeutic library screen (AID 1346987). Further: nearly all actives have a fitted effect of over 65% in size. Further: potency means the concentration at half of the fitted maximal effect. The essentials: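 Human cervical adenocarcinoma KB-8-5-11 cells, selected in colchicine to over-express P-gp and assayed without it, were exposed for 72 h to titrated compounds. An ATP-based luminescent viability signal gave AC50.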
The nature of assay [8]: Natriuretic polypeptide receptor (hNpr1) antagonism - Pilot counterscreen GloSensor control cell line (AID 1347045; calls by dose curve; further: on the % scale 0 is the no-effect control and ±100 the full control effect). The essentials: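 The SNP-driven cGMP luminescence signal (50 uM, 20 min, room temperature) was measured in GloSensor HEK293 control cells. Compounds were tested as a LOPAC titration series and preincubated for 30-50 min.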
(In general: Counterscreens check selectivity or assay interference.)

The target in assay [9] is Atrial natriuretic peptide receptor 1 (Homo sapiens) (UniProt P16066). Put plainly: Natriuretic polypeptide receptor (hNpr1) antagonism - Pilot screen (AID 1347049; calls by dose curve;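 further: HEK293 cells with hNpr1 and GloSensor cGMP luciferase stimulated by 0.1 nM hNppA; agonist-evoked cGMP luminescence read 20 min after hNppA addition; on the % scale 0 is the no-effect control and ±100 the full control effect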). The essentials:
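Receptor antagonism read as cGMP-dependent luminescence in hNpr1/pGS-40F HEK293 cells: pre-read after 30 min compound exposure, post-read 20 min after hNppA agonist at 0.1 nM final, all at room temperature, protected from light; A-71915 titration as control.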

In assay [10] the target is Atrial natriuretic peptide receptor 2 (Homo sapiens) (UniProt P20594). Put plainly: Natriuretic polypeptide receptor (hNpr2) antagonism - Pilot subtype selectivity assay (AID 1347050; calls by dose curve; further: on the % scale 0 is the no-effect control and ±100 the full control effect). The essentials: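 Antagonist mode: compounds (LOPAC1280, seven 1:5 dilutions) added 30 min before 1 nM hNppC stimulation of hNpr2-HEK293 cGMP-sensor cells; luminescence read before and 20 min after agonist at ambient temperature.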
Sequence of Atrial natriuretic peptide receptor 2 (Homo sapiens) (P20594 whole entry, looked up): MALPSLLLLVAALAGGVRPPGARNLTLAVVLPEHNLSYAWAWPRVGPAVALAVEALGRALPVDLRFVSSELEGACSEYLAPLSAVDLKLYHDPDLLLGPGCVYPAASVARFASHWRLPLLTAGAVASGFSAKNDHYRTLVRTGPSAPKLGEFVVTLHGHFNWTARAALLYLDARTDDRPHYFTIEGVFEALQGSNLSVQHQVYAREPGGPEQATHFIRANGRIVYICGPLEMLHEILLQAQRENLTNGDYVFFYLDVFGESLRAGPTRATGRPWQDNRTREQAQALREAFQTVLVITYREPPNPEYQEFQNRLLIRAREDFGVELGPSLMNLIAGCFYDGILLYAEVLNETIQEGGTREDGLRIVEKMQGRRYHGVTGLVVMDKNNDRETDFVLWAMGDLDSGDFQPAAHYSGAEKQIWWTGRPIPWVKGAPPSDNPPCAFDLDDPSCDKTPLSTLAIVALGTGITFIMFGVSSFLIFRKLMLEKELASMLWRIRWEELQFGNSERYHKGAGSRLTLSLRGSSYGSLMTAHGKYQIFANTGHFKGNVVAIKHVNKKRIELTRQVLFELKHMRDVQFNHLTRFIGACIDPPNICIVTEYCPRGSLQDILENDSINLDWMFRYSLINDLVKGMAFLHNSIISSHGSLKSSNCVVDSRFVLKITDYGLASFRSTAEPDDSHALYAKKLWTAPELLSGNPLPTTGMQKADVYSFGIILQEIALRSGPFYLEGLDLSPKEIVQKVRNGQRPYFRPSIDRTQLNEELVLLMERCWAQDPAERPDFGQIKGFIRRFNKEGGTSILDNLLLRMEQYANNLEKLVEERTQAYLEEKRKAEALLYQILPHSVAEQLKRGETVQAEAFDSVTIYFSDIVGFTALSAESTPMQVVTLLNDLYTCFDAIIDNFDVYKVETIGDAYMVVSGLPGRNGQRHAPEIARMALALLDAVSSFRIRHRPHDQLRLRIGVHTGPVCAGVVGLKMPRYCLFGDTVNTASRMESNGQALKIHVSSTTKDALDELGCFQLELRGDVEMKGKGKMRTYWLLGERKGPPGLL

Assay [11] is described as follows: NS1 protein of Zika virus - qHTS assay to identify small molecule inhibitors in human HEK 293 cells (AID 1347053). Further: nearly all actives have a fitted effect of over 55% in size. Further: potency means the concentration at half of the fitted maximal effect. The essentials:
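Read-out is a two-antibody TR-FRET for ZIKV NS1, normalized between uninfected cells and infected cells. Compound added 1 h before MR766 infection at MOI 0.5; human HEK 293 cells incubated 24 h, 37 C.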

The nature of assay [12]: qHTS Screen of the MIPE 4.0 Collection Against Ewings Sarcoma (EW8) (AID 1259255). Further: nearly all actives have a fitted effect of over 35% in size. Further: potency means the concentration at half of the fitted maximal effect.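 On Viability: 100% = DMSO-treated cells and 0% = medium-only wells without cells.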 The essentials:
as §1

Assay [13] in a line: Identifying Small Molecule Inhibitors of Pancreatic Cancer Stem Cells (A2780, Spheroid) (AID 1259357).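 Further: spheroids pre-formed over 14 days in stem cell medium on hydrogel; compound exposure lasted 48 h before the ATP luminescence read; 100% = DMSO treated cells and 0% = wells without cells.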 Particulars: Potency: A2780 spheroid viability. The essentials:
(§2)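 Spheroids grown 14 days in stem cell media on hydrogel-coated nonadherent plates; 2D lines seeded directly. Compounds added after 4 h attachment, 48 h at 37C, 5% CO2; CellTiter-Glo luminescence normalized to DMSO (no inhibition) and no-cell wells (full inhibition).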

Assay [14] is described as follows: Identifying Small Molecule Inhibitors of Pancreatic Cancer Stem Cells (SN12C, Adherent) (AID 1259358).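 Further: cell survival measured after 48 h of compound exposure.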 The essentials:
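Pre-formed 14-day tumor spheroids or adherent cells dosed and incubated 48 h, 37C, 5% CO2. Viability assessed by CellTiter-Glo.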

A short description of assay [15]: Identifying Small Molecule Inhibitors of Pancreatic Cancer Stem Cells (SN12C, Spheroid) (AID 1259360).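 Further: 100% = DMSO-treated cells and 0% = wells without cells.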 Particulars: Potency: SN12C spheroid viability. The essentials:
as §2

A short description of assay [16]: Identifying Small Molecule Inhibitors of Pancreatic Cancer Stem Cells (Panc1, Adherent) (AID 1259362).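 Further: compound exposure lasted 48 h before the viability read; plate controls were DMSO-treated cells for no effect and cell-free media wells for full effect.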 Particulars: Potency: viability. The essentials: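 Viability is scored by CellTiter-Glo luminescence 48 h after dosing, expressed as percent activity against vehicle and no-cell references. Spheroid formats rely on cells cultured 14 days in stem cell media beforehand.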

Structures are written as SMILES. Inconclusive results are not listed. Activity calls are given as the source filed them. Unless noted, the call rests on the fitted dose curve; in most records, active means well fitted curve in the direction sought with a large enough effect; inconclusive means small, poorly fitted or top-dose-only effect, or another doubt; inactive means no such curve, though single readings can be large; an effect the other way counts as inactive or inconclusive.

Sequence of Atrial natriuretic peptide receptor 1 (Homo sapiens) (P16066 whole entry, looked up): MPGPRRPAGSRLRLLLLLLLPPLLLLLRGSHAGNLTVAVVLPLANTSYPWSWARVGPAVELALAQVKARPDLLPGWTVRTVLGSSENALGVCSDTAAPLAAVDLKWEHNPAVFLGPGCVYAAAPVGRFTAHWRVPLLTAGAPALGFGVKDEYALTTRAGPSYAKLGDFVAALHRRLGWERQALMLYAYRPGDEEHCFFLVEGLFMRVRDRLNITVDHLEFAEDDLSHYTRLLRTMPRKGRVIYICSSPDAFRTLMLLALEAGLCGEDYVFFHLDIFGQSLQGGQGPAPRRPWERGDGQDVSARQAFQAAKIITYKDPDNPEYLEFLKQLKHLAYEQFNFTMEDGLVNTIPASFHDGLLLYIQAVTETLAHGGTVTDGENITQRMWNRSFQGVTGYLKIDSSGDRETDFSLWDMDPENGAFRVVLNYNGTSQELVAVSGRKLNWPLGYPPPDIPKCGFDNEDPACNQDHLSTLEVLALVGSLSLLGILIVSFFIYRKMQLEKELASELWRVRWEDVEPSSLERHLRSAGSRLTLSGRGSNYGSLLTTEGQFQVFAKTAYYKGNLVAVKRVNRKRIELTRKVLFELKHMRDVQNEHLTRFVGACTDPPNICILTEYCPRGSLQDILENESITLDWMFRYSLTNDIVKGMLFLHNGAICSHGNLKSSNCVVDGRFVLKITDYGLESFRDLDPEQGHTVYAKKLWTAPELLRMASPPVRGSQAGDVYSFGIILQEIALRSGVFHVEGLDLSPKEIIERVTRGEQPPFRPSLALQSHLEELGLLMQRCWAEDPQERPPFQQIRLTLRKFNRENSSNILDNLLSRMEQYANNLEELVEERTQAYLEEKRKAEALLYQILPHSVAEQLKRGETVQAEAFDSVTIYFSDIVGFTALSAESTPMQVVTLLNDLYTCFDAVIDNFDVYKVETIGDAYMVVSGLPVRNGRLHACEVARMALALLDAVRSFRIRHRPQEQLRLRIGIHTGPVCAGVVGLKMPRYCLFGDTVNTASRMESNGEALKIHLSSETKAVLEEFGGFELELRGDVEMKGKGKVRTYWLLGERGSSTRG

As to `Cc1c(C(=O)Nc2cccc(C(F)(F)F)c2)cc(-c2ccccc2)n1CCCN1CCOCC1`, in assay [1], the viability (% of control) is 37.9%. Moreover, the Potency entry in assay [2] and in assay [3] was “inactive” each time. In addition, the Potency in [4] is 13200 nM (active); in [5] it was 8330 nM (active).
Regarding `CC1=NN=C(c2ccc(N)cc2)c2cc3c(cc2C1)OCO3`, the viability (% of control) in assay [1] was 12.1%. Moreover, the Potency entry in assay [2], in assay [3], in assay [4], in [5], in [6] and in assay [7] was “inactive” in each case. Further, the Potency entry in assay [8], in assay [9], in assay [10] and in assay [11] was “inactive” in each case.
Take `COc1ccc2c(c1)[C@]13CCCCC1C(C2)N(C)CC3` (stereo partly drawn): the viability (% of control) in [1] was found to be 93.4%. Moreover, the Potency result in [2], in assay [3], in assay [4], in assay [12], in assay [5] and in assay [7] was “inactive” in each case. Further, the Potency entry in assay [11] is “inactive”.
For `CC(=O)OCC1=C(C(=O)O)N2C(=O)[C@@H](N)[C@@H]2SC1`, the viability (% of control) in assay [1] was 15.5%. Further, the Potency entry in assay [2], in assay [3], in assay [4], in assay [12], in assay [5] and in [7] was “inactive” in each case. Also, the Potency result in assay [11] was “inactive”.
For the compound `CO[C@H]1CCC(O[C@H]2C[C@H]([C@]3(C)CC[C@]4(C[C@H](O)[C@@H](C)[C@@H]([C@@H](C)C=C(C)C(=O)[C@H](C)C[C@H](C)C(=O)O)O4)O3)O[C@]3(O[C@@H]([C@H]4O[C@@](O)(CO)[C@H](C)C[C@H]4C)C[C@H]3C)[C@H]2C)O[C@H]1C` (stereo partly drawn), the viability (% of control) in assay [1] worked out at 72.5%. Moreover, the Potency entry in [2] and in assay [3] was “inactive” throughout. Further, the Potency was 418 nM (active) in assay [4], 372 nM (active) in [12], 418 nM (active) in [5] and 743 nM (active) in [11].
As to `CC=C(C)C(=O)N[C@@H](c1ccccc1)[C@@H](O)C(=O)O[C@H]1C[C@@]2(O)[C@@H](OC(=O)c3ccccc3)[C@@H]3[C@]4(OC(C)=O)CO[C@@H]4C[C@H](O)[C@@]3(C)C(=O)[C@H](OC(C)=O)C(=C1C)C2(C)C`, the viability (% of control) in [1] was found to be 19.1%. Also, the Potency entry in assay [2], in assay [3], in [4], in assay [12] and in assay [5] was “inactive” each time. For the same compound, in assay [11], the Potency was 3.3 nM (active).
With `O=C(Oc1ccc([N+](=O)[O-])cc1)N1CCC(C(O)(c2ccc3c(c2)OCO3)c2ccc3c(c2)OCO3)CC1`, the viability (% of control) in assay [1] was found to be 64.3%. For the same compound, the Potency result in [2], in assay [3], in [12], in [5], in assay [13] and in assay [14] was “inactive” in each case. Further, the Potency result in assay [15], in assay [16], in assay [7] and in [11] was “inactive” throughout. The Potency in assay [4] is 16600 nM (active).
For `CC[C@@H]1[C@@H](C)O[C@@](O)([C@@H](C)[C@H](O)[C@H](C)[C@H]2OC(=O)C=CC=C[C@@H](C)[C@@H]([C@@H](C)[C@@H](O)[C@H](C)[C@@]3(O)C[C@H](O[C@H]4C[C@H](O)[C@H](O)[C@H](C)O4)[C@H](CC)[C@@H](C)O3)OC(=O)C=CC=C[C@@H]2C)C[C@H]1O[C@H]1C[C@H](O)[C@H](O)[C@H](C)O1`, in [1], the viability (% of control) came out at 3.46%. Further, the Potency entry in [2] and in assay [3] was “inactive” in each case. Moreover, the Potency in assay [4] was 662 nM (active); in assay [12] it was 590 nM (active); in assay [5] it was 662 nM (active); in assay [7], 3320 nM (active); in [11], 1050 nM (active).
On to `CCC(=O)OC1CCC2C3CCC4=CC(=O)CC[C@@]4(C)C3CC[C@]12C` (stereo partly drawn), for which the viability (% of control) in [1] was found to be 105%. Moreover, the Potency result in assay [2], in [3], in assay [4], in assay [5], in [6] and in [11] was “inactive” throughout.
